ssDAF12 agonist = S. stercoralis DAF-12 nuclear receptor activators, primary screen, cell-based, luminescence, HEK293, GRIP1 co-expression, lit1-tk-luc; Nuclear hormone receptor DAF-12 (Strongyloides stercoralis); AID 652126, 2013; activation, % at 6.8 µM; HEK293 ssDAF-12/GRIP1 lit1-tk-luc reporter; % of 3 µM dafachronic acid response; 370,000 compounds, 1% hits;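 active means activation above the mean over all tested compounds plus 3 SD, cut at about 0.9% in these data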
DAX1 inh = DAX1 (NR0B1) inhibitors on StAR promoter, primary screen, cell-based, luminescence, SF-1 (NR5A1), full-length DAX-1; inhibition, % at 6.8 µM; HEK293T StAR-luciferase reporter, SF-1/DAX-1 repression relief; AID 652010, 2013; 370,000 compounds, 1.1% hits;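 active means inhibition above the mean over all tested compounds plus 3 SD, cut at about 3.6% in these data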;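 further: higher inhibition means more luminescence from relief of DAX-1 repression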
hgDAF-12 ag = H. glycines DAF-12 receptor agonists, primary screen, cell-based, luminescence, HEK293, GAL4 fusion, UAS-luciferase | activation, % at 6.8 µM | 370,000 compounds, 1.8% hits | HEK293 GAL4-hgDAF12 UAS-luciferase reporter, agonist luminescence; normalized to butyrate control | AID 687014, 2013 | Nuclear hormone receptor DAF-12 (Heterodera glycines), GAL4 fusion;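 active means activation above a cutoff set at the mean of all screened compounds plus 3 SD, cut at about 10% in these data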
Wnt bcat act = Wnt/beta-catenin pathway activators, primary screen, cell-based, plate reader, single point; AID 743398, 2014; 300,000 compounds, 1.2% hits; Wnt/beta-catenin reporter cell assay, activator; activation, % at 9.35 µM; in the data active means activation above about 30%, passing the limit was not always enough
esBAF inh = Bmi1 luciferase reporter increase in mESCs, primary screen, esBAF inhibitor project, mouse ES cells, Bmi1 luciferase knock-in, single point. reporter increase, % at 12.5 µM. 350,000 compounds, 2% hits. 24 h; 100% = twice the neutral-well signal; in the data active means activation above about 40%;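 further: a rise in the Bmi1 reporter signal indicates esBAF inhibition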
hcDAF12 agonist = H. contortus DAF-12 nuclear receptor activators, primary screen, cell-based, luminescence, HEK293, lit1-tk-luc reporter; 370,000 compounds, 1.4% hits; HEK293 hcDAF-12 lit1-tk-luc reporter; 0% DMSO, 100% Δ7-dafachronic acid; activation, % at 6.8 µM;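 active means activation above the mean of all tested compounds plus 3 SD, cut at about 5.5% in these data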
DAX1 conf = DAX1 (NR0B1) inhibitors relieving SF-1 repression, confirmation, cell-based, luminescence, HEK293T, full-length DAX-1, SF-1 activated StAR promoter; shares compounds with DAX1 inh; HEK293T StAR-promoter luciferase reporter, SF-1/DAX-1 repression; inhibition, % at 6.8 µM; 2,400 compounds, 87% hits; AID 652134, 2013;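 active means inhibition above the average of every tested compound plus 3 SD, cut at about 3.8% in these data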
Target sequence (P51843 whole entry, looked up): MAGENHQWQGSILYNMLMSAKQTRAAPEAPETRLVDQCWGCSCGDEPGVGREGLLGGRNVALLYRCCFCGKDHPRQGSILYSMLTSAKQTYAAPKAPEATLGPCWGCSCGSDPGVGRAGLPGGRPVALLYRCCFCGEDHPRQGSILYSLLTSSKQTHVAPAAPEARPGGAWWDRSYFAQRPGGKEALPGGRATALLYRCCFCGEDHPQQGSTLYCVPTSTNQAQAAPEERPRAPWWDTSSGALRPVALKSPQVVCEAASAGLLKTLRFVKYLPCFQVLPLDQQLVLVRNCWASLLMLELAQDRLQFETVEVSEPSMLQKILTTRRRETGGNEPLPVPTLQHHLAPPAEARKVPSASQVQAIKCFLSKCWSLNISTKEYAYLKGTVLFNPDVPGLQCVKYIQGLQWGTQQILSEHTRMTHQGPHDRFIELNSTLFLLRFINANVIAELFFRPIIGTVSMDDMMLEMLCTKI
SF1 mutant ctr = StAR reporter signal changes without DAX1, counter-screen for DAX1 inhibitor project, cell-based, luminescence, AF-2 mutant SF-1, transactivation | 2,400 compounds, 78% hits | inhibition, % at 6.8 µM | shares compounds with DAX1 inh | HEK293 StAR-luciferase, SF-1 AF2 mutant | AID 652136, 2013;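 active means inhibition above the mean of all tested compounds plus 3 SD, cut at about 3% in these data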
Numbers stand for hits; . = inactive; ? = inconclusive; / = no result given. The list is not random: actives were taken first. Their share in the collection is about 4.2%.

SMILES | ssDAF12 agonist | DAX1 inh | hgDAF-12 ag | Wnt bcat act | esBAF inh | hcDAF12 agonist | DAX1 conf | SF1 mutant ctr
COc1ccc(C=C(C#N)c2ccc(OC)cc2)cc1 | . | 6.7 | 17 | . | 55 | . | 9.1 | 4.0
N#Cc1c(NC(=O)/C=C/c2ccco2)sc2c1CCCC2 | . | 5.1 | . | . | / | 6.2 | 31 | .
Cc1ccccc1-c1cnc2c(c1)C(=O)N([C@@H](C)CO)C[C@H](C)[C@@H](CN(C)C(=O)CC1CC1)O2 | / | / | / | / | . | / | / | /
O=c1[nH]c(COc2ccc(Cl)cc2Cl)nc2ccccc12 | . | 5.2 | . | . | 73 | . | 13 | 6.8
CNc1cc(-c2ccc(OC)c(OC)c2)ncn1 | . | 5.3 | 12 | . | . | . | 9.5 | 4.8
CN(C)c1cccc(C(=O)N/N=C/c2ccccc2F)c1 | . | 8.5 | 12 | . | / | . | 8.7 | .
CCOc1ccc(OCc2cccc(C(=O)N3CCOCC3)c2)cc1 | 1.4 | 5.8 | . | . | . | . | 11 | 7.7
O=C(Nc1ccc(Br)cc1)N1CCc2ccccc2C1 | . | 5.3 | . | . | / | . | 5.5 | 3.0
N#CCSc1nc(-c2ccccc2)cs1 | . | . | . | . | ? | . | / | /
Cc1noc(C)c1NC(=O)N(C)C[C@@H]1Oc2ccc(NC(=O)Nc3cccc4ccccc34)cc2C(=O)N([C@@H](C)CO)C[C@H]1C | / | / | / | / | . | / | / | /
O=C(Nc1ccc2c(c1)OCCO2)c1ccccc1F | . | 4.8 | 11.1 | . | . | 5.7 | 13.9 | 6.2
CO[C@@H]1CC[C@@H]2CCN(C)C(=O)[C@@H](C)CN(C)C(=O)c3cc(C#N)ccc3OC[C@@H]1O2 | / | / | / | / | . | / | / | /
Nc1ccc(CSc2ccc(Cl)cc2)c(Cl)c1 | . | 7.3 | 11 | 57 | 103 | . | 13 | 7.6
c1ccc2cc(OCc3nc4ccccc4[nH]3)ccc2c1 | . | 4.8 | 11 | / | 51 | . | 15 | 7.6
CC(C)NC(=O)Nc1ccc2c(c1)CC(=O)N([C@@H](C)CO)C[C@@H](C)[C@@H](CN(C)C(=O)Nc1ccc(F)cc1)O2 | / | / | / | / | . | / | / | /
O=C(N/N=C/c1ccc(Br)s1)c1cccs1 | . | . | . | . | / | . | / | /
C[C@@H]1CN([C@@H](C)CO)C(=O)c2cc(C3=CCCCC3)cnc2O[C@@H]1CN(C)Cc1cccnc1 | / | / | / | / | . | / | / | /
C[C@H](CO)N1C[C@H](C)[C@@H](CN(C)Cc2ccc3c(c2)OCO3)Oc2ccc(NC(=O)Nc3ccccc3)cc2CC1=O | / | / | / | / | . | / | / | /
Cc1cscc1-c1ccc(C(=O)Nc2c(C)cccc2C)o1 | . | 4.5 | . | . | . | . | . | .
C[C@H](CO)N1C[C@H](C)[C@H](CN(C)Cc2ccncc2)Oc2c(NC(=O)Nc3ccc(C(F)(F)F)cc3)cccc2C1=O | / | / | / | / | . | / | / | /
CN(C)C(=O)[C@@H]1N[C@@H]2c3ccc(-c4ccc(F)cc4)c(=O)n3C[C@@H]2[C@H]1CO | / | / | / | / | . | / | / | /
CN(C(=O)c1cc2c(=O)n3ccccc3nc2n1C)C1CCCCC1 | . | 10 | . | 37 | . | . | 12 | 6.3
O=C(NCCc1ccccc1)c1ccc2nc(-c3ccco3)c(-c3ccco3)nc2c1 | / | / | / | / | . | / | / | /
O=C(NN=Cc1ccccc1Cl)c1ccccc1 | . | 5.2 | 12 | 63 | / | . | 14 | 6.9

High-throughput results deposited in PubChem by several laboratories.
